# Bioassay records: PubChem BioAssay, National Center for Advancing Translational Sciences (NCATS)
# TDP-43 yeast inh = rescues yeast growth from TDP-43 toxicity; Potency, µM (series often up to 46.1 µM), for inactives: at the highest dose growth rescue (activation), actives largely listed as activators; 410,000 compounds, 1.8% hits; TDP-43 expressing yeast growth rescue, BacTiter-Glo, 24 h; also: potency is read from the fitted curve at half-maximal effect; % of control where 0% means no effect; nearly all actives have a fitted effect of over 50% in size
#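 Galactose-induced TDP-43 yeast, OD600=0.02, compound pinned; 24 hr, 30 deg C; BacTiter-Glo luminescence for growth. Inhibitors of TDP-43 toxicity read as activators.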
# CCT chaperon mod = changes cytosolic chaperonin activity | activity change, % (concentration not given with the values), hits read low | 360,000 compounds, 0.3% hits | purified chaperonin ATPase assay, HTRF ADP detection, 30 min; in the data active = activity change below about -30%; also: % is scaled to controls: 0 for no effect and ±100 for the full control effect
#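 Nucleotide hydrolysis assay: TRiC at 20–40 nM final (set by batch activity) with 10 uM ATP, 30 min at 37 °C, in presence of 76 uM compound. Detection by competitive ADP HTRF, 30 min ambient.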
# Apoferritin bind = candidate novel general anesthetic via apoferritin binding. P02791. apoferritin/1-aminoanthracene competitive binding, fluorescence. Potency, µM (top dose mostly 77.5 µM), for inactives: at the highest dose activity change, negative = displacement, hits mostly inhibitors. 350,000 compounds, 0.074% hits. AID 485281; also: potency is read from the fitted curve at half-maximal effect; % is scaled to controls: 0 for no effect and ±100 for the full control effect; nearly all actives have a fitted effect of over 20% in size
# Target sequence (P02791 2-175 limits assumed): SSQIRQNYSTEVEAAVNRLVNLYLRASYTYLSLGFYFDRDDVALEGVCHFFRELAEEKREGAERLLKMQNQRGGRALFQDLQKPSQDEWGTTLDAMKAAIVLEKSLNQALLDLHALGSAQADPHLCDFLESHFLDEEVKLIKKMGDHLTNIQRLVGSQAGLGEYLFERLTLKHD
#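 10 uM apoferritin + 50% sat. 1-AMA, PBS; cpd 10 min RT; Ex380/Em535 endpoint; normalized to free probe vs complex; 4-param Hill fit; propofol titration as pos. ctrl.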
# Mito fusion act = blocks mitochondrial division or promotes mitochondrial fusion. S. cerevisiae fusion-defective mutant growth rescue, CellTiterGlo 48 h. Potency, µM (series often up to 46.1 µM), for inactives: at the highest dose growth rescue (activation), actives largely listed as activators. 320,000 compounds, 0.23% hits. AID 485298; also: potency is read from the fitted curve at half-maximal effect; % of control where 0% means no effect; nearly all actives have a fitted effect of over 45% in size
#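 Yeast fusion mutant, YPEG (non-fermentable carbon), compound, 48 h at 37C non-permissive; CellTiterGlo added, 10 min RT, luminescence read. Rescued growth = division inhibition.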
# aSyn rescue = alpha-synuclein toxicity inhibition in yeast. Yeast expressing alpha-synuclein, growth rescue, BacTiter-Glo, 24 h. Potency, µM (series often up to 46.1 µM), for the others: top-dose growth rescue (activation), actives largely listed as activators. 370,000 compounds, 0.14% hits; also: potency is read from the fitted curve at half-maximal effect; % of control where 0% means no effect; nearly all actives have a fitted effect of over 65% in size
#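 Rescue of yeast growth: cells expressing toxic alpha-synuclein, induced in galactose at OD600 0.02, incubated with compound 24 h at 30 C. ATP luminescence quantified growth; inhibitors of toxicity appear as activators.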
# pAkt inh = Akt phosphorylation inhibition; Neuro2A IGF-stimulated pAkt S473 HTRF, 20 min; active compounds read low; activity change, % for hits at 50 µM; 360,000 compounds, 0.32% hits; AID 651550; in the data active = activity change below about -80%; inconclusive = mostly about -51% to -80%; also: % is scaled to controls: 0 for no effect and ±100 for the full control effect
#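 Neuro2A cells in DMEM with 0.5% FBS, overnight at 37 deg C, given compound at single 50 µM final, then IGF (6 nM final) for 20 min at 37 deg C. Lysed; phospho-Akt Ser473 by HTRF after 24 h, 665/615 ratio.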
# Starred values were filed as active, the others as inactive; i = inactive; u = inconclusive; x = no result given; [ ] = dose if it differs, or a comment. This is a sample that favours compounds with a hit; in the whole collection about 2.5% have one here. Unless noted, calls follow the shape of the dose curve; as a rule, active = well fitted curve in the direction sought with a large enough effect; inconclusive = small, poorly fitted or top-dose-only effect, or another doubt; inactive = no such curve, though single readings can be large; an effect the other way counts as inactive or inconclusive.
SMILES,TDP-43 yeast inh,CCT chaperon mod,Apoferritin bind,Mito fusion act,aSyn rescue,pAkt inh
Cc1cc(C)nc(Nc2nc3ccccc3s2)n1,24%,1,-3%,-2%,0%,i
COc1ccc(-c2noc(N3CCC(C(=O)N4CCN(c5ccccc5OC)CC4)CC3)n2)cc1,28µM*,x,-1%,x,x,x
O=S(=O)(Nc1nc2ccccc2nc1Cl)c1ccccc1,35µM*,0,1%,6%,1%,i
COCCn1nnnc1C(c1ccccc1OC)N1CCN(c2ccccc2F)CC1 (centres undefined),19%,1,-20%,5%,6%,i
CCCOC(=O)c1cccc(Nc2nc(-c3cccnc3)nc3ccccc23)c1,22µM*,0,-14%,8%,10%,i
CCCc1ccc(C2=Nn3c(nnc3C(C)C)SC2)cc1,15%,-1,-2%,10%,-19%,i
CC1COC(=O)C(NNc2ccc(Cl)c(Cl)c2)=N1 (centres undefined),3.5µM*,2,-14%,-2%,13%,i
Cc1cc(C)nc(N/C(=N\S(=O)(=O)Cc2ccccc2)Nc2ccccc2Br)n1,7%,3,-3%,22µM*,14%,i
OCCNCCOc1ccccc1F,0%,-1,-5%,-4%,-2%,-107%*
CCOC(=O)c1nnn(-c2nonc2N)c1-c1ccc(OCC)cc1,0%,-5,-6%,3%,12%,-112%*
CCOC(=O)CSc1nnc([C@H](C)NC(=O)OC(C)(C)C)o1,12%,0,-8%,-7%,1%,-115%*
COc1ccccc1C/C(N)=N/OC(=O)c1ccco1,10µM*,-1,-9%,11%,-33%,i
CCc1ccc2occ(CC(=O)Nc3nnc(C)s3)c2c1,-2%,x,-1%,x,x,x
CSCC[C@H](NC(=O)[C@H](CC(C)C)NC(=O)[C@H](CO)NC(=O)[C@H](CCC(=O)O)NC(=O)[C@H](CC(C)C)NC(=O)[C@H](Cc1ccc(O)cc1)NC(=O)[C@H](CCCCN)NC(=O)[C@H](CCCCN)NC(=O)[C@H](C)NC(=O)[C@H](CO)NC(=O)[C@H](CC(C)C)NC(=O)[C@H](CCC(N)=O)NC(=O)CNC(=O)[C@H](CC(C)C)NC(=O)[C@H](CC(C)C)NC(=O)[C@H](CCCCN)NC(=O)[C@H](CO)NC(=O)[C@H](Cc1ccccc1)NC(=O)[C@H](CC(=O)O)NC(=O)[C@H](CO)NC(=O)[C@@H](NC(=O)[C@H](Cc1ccccc1)NC(=O)[C@@H](NC(=O)CNC(=O)[C@H](CC(=O)O)NC(=O)[C@H](C)NC(=O)[C@@H](N)Cc1cnc[nH]1)C(C)C)[C@@H](C)O)C(N)=O,x,x,7%,x,x,x
CN(C)c1nc(OCCNC(=O)COc2ccc(Cl)cc2Cl)nc(N(C)C)n1,14µM*,2,u,6%,0%,i
Cc1ccc(S(=O)(=O)N2CCN(c3nc(-c4cncnc4)nc4ccccc34)CC2)cc1,x,x,x,x,0%,x
CCOC(=O)N1CCN(Cc2nc3cc(NC(=O)C(C)C)ccc3n2C(C)C)CC1,-25%,x,-8%,x,x,x
COC(=O)c1ccccc1NC(=O)c1ccc(=O)n(Cc2cccc(C)c2)c1,32µM*,x,-4%,x,0%,x
C[C@@H](O)C(N)C(=O)O (some centres undefined),x,x,0%,x,x,x
CN(C)c1ccc(-c2ccc(CCO)cc2)cc1,x,x,x,x,1%,x
CCOC(=O)CCN1C(=O)[C@H]2[C@H]3[C@H](O)[C@H](O)C/C(=N/OCC(C)C)[C@@H]3CC[C@@H]2C1=O,x,x,-7%[15.3 µM],x,x,x
O=C(COc1ccccc1Cl)NC(=S)N1CCc2ccccc21,18µM*,1,u,7%,-20%,i
O=C(/C=C/Nc1ccccc1)c1ccccc1,20%,0,-11%,7%,-10%,x
CCNC(=O)c1c(NC(=O)c2nc(SC)ncc2Cl)sc2c1CCCC2,x,x,x,x,0%,x
O=C1c2ccccc2N2C(=O)c3ccccc3[C@H]2N1c1ccccc1,20µM*,-1,-20%,5%,6%,i
Cc1cc(C)c(Cn2cnc3nc4c(cc3c2=O)CCCC4)c(C)c1,10%,x,-6%,x,x,x
Nc1nc[nH]c(=O)c1N,x,x,x,x,-3%,x
COC(=O)C1=NN(c2ccccc2)C2(S1)SC(C(C)=O)=C(C)N2c1ccccc1 (centres undefined),-1%,2,-19%,-14%,0%,-138%*
Cc1nc(-c2ccccc2)c(-c2ccncc2)o1,x,x,-10%,x,x,x
